Dicer inh = inhibitors of Dicer pre-microRNA processing, primary screen, biochemical, cat-ELCCA, chemiluminescence; Endoribonuclease Dicer (Homo sapiens), Q9UPY3; cat-ELCCA pre-miR-21 Dicer processing; stronger effect = higher value; z-score at 25 µM; 6% of 47,000 active; AID 1347074, 2019; in the data active = z-score above about 3, passing the limit was not always enough;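 also: plate controls were vehicle for no effect and no enzyme for full effect; higher signal means more uncleaved substrate so more Dicer inhibition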
Active calls of the source: *; ! = not active in a repeat. Only a selection was taken, and hits are over-represented in it overall.

SMILES | Dicer inh
O=c1c(C(CN2CCOCC2)c2ccccc2)nc(-c2ccccc2)nn1CN1CCOCC1 (stereo not drawn) | -0.3
O=C(CCc1ccccc1)N1CCC(c2ccccc2)C1 (stereo not drawn) | -1.4
O=C1c2ccccc2C(=O)N1c1snnc1-c1ccc(C(F)(F)F)cc1 | -0.62
CN(C)c1ccc(NC(=O)c2ccc(Cl)cc2)cc1C(=O)O | 0.14
COc1ccc(C2C(C#N)=C3N=C(N)c4ccccc4N3C3=C2C(=O)CC(C)(C)C3)cc1OC (stereo not drawn) | 8.2*
N=C(N)c1ccc(Cl)cc1 | 3.7*
CCOC(=O)c1c(NC(=S)N2CCCCC2)sc2c1CCN(C(=O)OCC)C2 | -2
COc1ccc(Br)c(OC)c1C(=O)NC(=O)Nc1c(F)cccc1F | -0.93
CC(C)OC(=O)c1ccc(COC(=O)CCc2nc3ccccc3[nH]c2=O)cc1 | 3.4*
CN(C(=O)c1cnn2c(C(F)F)cc(-c3ccccc3)nc12)C1CCCCC1 | 1.2
COC(OC)c1cc(=O)[nH]c(SCC(=O)c2ccc(C)cc2)n1 | -1.7
CSc1ccc(/C=C/c2nc(=O)c3ccccc3o2)cc1 | 1.2
O=c1c(C=Nc2ccccc2)c(O)c2cccc3c2n1CCC3 | 0.75
COc1ccc(/C(O)=C2\C(=O)C(=O)N(CCN3CCOCC3)C2c2ccc(F)cc2)cc1 (stereo not drawn) | 3.2*
Oc1ccccc1CNc1nc2ccccc2n1CCN1CCOCC1 | 4.1*
C=CCn1c(=O)c2c(nc3n2CCCCN3c2ccc(OCC)cc2)n(C)c1=O | -0.76
CCCCN1C(=O)C(O)(CC(=O)c2c(C)n[nH]c2C)c2cc(Br)ccc21 (stereo not drawn) | 2.1
O=C(Cn1c2ccccc2n2nc(-c3ccco3)nc12)c1ccc(Cl)cc1 | -0.7
CCOC(=O)c1cnc2cc(-c3cccs3)[nH]n2c1=O | -0.38
COc1ccc(-c2nc(-c3ccc(C)cc3)no2)cc1OC | 1.8
O=S(=O)(Nc1ccc2c(c1)OCO2)c1ccc(Cl)cc1 | -0.39
CSC(N)=Nc1cc(Cl)ccc1Cl | 2.2
Nc1ccccc1Sc1nccc(C(F)(F)F)n1 | -4.8
Cc1cc(NC(=O)C(=O)c2ccc(CN3C(=O)c4ccccc4C3=O)o2)on1 | 0.36
Cn1nccc1NC(=O)c1nccnc1C(=O)O | -0.01
SMILES | Dicer inh
CC1=Nc2cc(Cl)c(Cl)cc2NC(C)(C)C1 | 7.2*
CN(C(=O)Nc1ccccc1)n1cnc2ccsc2c1=O | 5.4*
COC(=O)c1cc(S(=O)(=O)NCc2ccc3c(c2)CCO3)oc1C | 0.04
CN1C(=O)C2(/C(=C(/O)c3ccccc3)C(=O)C(=O)N2CCCN2CCOCC2)c2ccccc21 (stereo not drawn) | 5.3*
O=C1CC(C(=O)Nc2ccc(Br)cc2)n2c(nc3ccccc32)N1 (stereo not drawn) | 5.1*
CCOC(=O)c1ccc(N2C(=O)C3ON(c4ccccc4C)C(c4cccs4)C3C2=O)cc1 (stereo not drawn) | -0.15
COc1ccc(/C=C/c2nc(-c3ccccc3O)n[nH]2)cc1 | 26*
S=C1CC(c2ccccc2)Sc2ccccc2N1 (stereo not drawn) | 0.9
O=C1CC(Nc2ccc(F)cc2)C(=O)N1c1ccc(N2CCCCC2)cc1 (stereo not drawn) | -0.19
Cc1ccc(OCc2nc(-c3ccncc3)no2)c(C)c1 | -1
O=C(Oc1ccc2c(c1)oc(=O)c1ccccc12)c1ccco1 | -0.17
CSc1sc(C(=O)NC(=O)Nc2ccc(Cl)cc2)c2c1-c1oncc1CC2 | 1
Cc1ccc(S(=O)(=O)NC(C)(C)CO)cc1-c1nnc2c3ccccc3c(C)nn12 | 0.08
O=C(Nc1ccccc1F)c1ccc([N+](=O)[O-])o1 | -0.41
Cc1ccc2oc3c(c(=O)c2c1)C(c1cccc(O)c1)N(c1ccccn1)C3=O (stereo not drawn) | 1.7
COc1ccc(C2CC(=O)C3=C(C2)Nc2ncnn2C3c2ccccc2)cc1 (stereo not drawn) | 2.9
CCCCCOC(=O)C1=C(C)NC2=C(C(=O)CC(C)(C)C2)C1c1ccc(OC(C)=O)cc1 (stereo not drawn) | 1.8
CCOc1ccc(/C(O)=C2/C(=O)C(=O)N(CCN(C)C)C23C(=O)N(C)c2ccccc23)cc1 (stereo not drawn) | 1.8
COc1cc2c(cc1OC)C1(C)N(CC2)C(C(=O)c2ccccc2)=NN1c1ccccc1 (stereo not drawn) | -0.89
O=C(Nc1ccc(OC(F)(F)F)cc1)N1CCN(c2ccc([N+](=O)[O-])cn2)CC1 | -0.92
COc1cc(OC)cc(-c2nc(-c3cc4cccc(C)c4[nH]c3=O)no2)c1 | -0.74
CN(C)c1ccc(C2CC(c3ccccc3)Nc3ncnn32)cc1 (stereo not drawn) | 1.4
CCOC(=O)CSc1nc2c(c(=O)[nH]1)C1(CCCCC1)Cc1ccccc1-2 | -0.76
Fc1ccc(/C=N/Nc2nnc3c(n2)[nH]c2ccccc23)cc1 | -0.21
CC(CN1c2ccccc2Sc2ccccc21)N(C)C (stereo not drawn) | 3.8*!
SMILES | Dicer inh
Cc1onc(-c2c(Cl)cccc2Cl)c1C(=O)n1ccc(-c2cccs2)n1 | 0.19
CCCOC(=O)C1=C(C)NC2=C(C(=O)CCC2)C1c1ccc(C)cc1 (stereo not drawn) | 0.83
CN1CCc2c(sc3[nH]c(=S)n(-c4ccccc4)c(=O)c23)C1 | -0.72
Brc1ccc(-c2ccc(/C=C/c3nc4ccccc4o3)o2)cc1 | 8.2*
Fc1ccc(-n2nnnc2-c2cnn(-c3ccccc3Cl)c2C(F)(F)F)cc1 | -1.6
CC(C)n1cnc2cc(NCc3ccco3)ccc21 | -0.27
CN(C)CCCOC(=O)c1cc2ccccc2o1 | 0.59
COc1ccc(-c2nc(-c3ccc(Cl)cc3)no2)cc1OC | 8.9
c1ccc2c(c1)CCN2Cn1nnc2ccccc21 | 4.4*
Cc1ccc(S(=O)(=O)NNC(=S)Nc2cc(C(F)(F)F)cc(C(F)(F)F)c2)cc1 | 3.7*
O=C(Nc1ccccc1)c1cc([N+](=O)[O-])cc2c1-c1ccc([N+](=O)[O-])cc1C2=O | 1.5
O=C(C1CCCCC1)N(c1ccc2oc(=O)sc2c1)S(=O)(=O)c1cccs1 | 3.7*
CCSc1sc(C#N)c2c1C(=O)CC(C)(C)C2 | 3.6*
COc1ccccc1C(=O)NC(Nc1ccc(F)cc1)(C(F)(F)F)C(F)(F)F | 0.45
CC1(C)CC(OC(=O)CCCCC(=O)OC2CC(C)(C)NC(C)(C)C2)CC(C)(C)N1 | -0.77
Fc1ccc(CN2C3=NCCN3c3ccccc32)cc1 | 7.4*
O=C(O)CSc1nnc2n(Cc3ccccc3)c3ccccc3n12 | -0.18
CCOC(=O)c1cc(/C(C)=N/Nc2ccccc2C(F)(F)F)on1 | 0.72
COC(=O)c1scc(NS(=O)(=O)c2cccc(C(F)(F)F)c2)c1C(=O)OC | -0.77
Cc1ccc(C(=O)C(C)S(=O)(=O)c2ccc(Cl)cc2)cc1Cl (stereo not drawn) | 0.58
Brc1cccc(CN2CCN(Cc3ccncc3)CC2)c1 | 2.8
CCOc1ccc(C)cc1S(=O)(=O)Nc1ccc(Cl)cn1 | 4.6*
O=S(=O)(c1ccccc1)N1CCSC1c1ccc(Cl)cc1 (stereo not drawn) | -1
O=c1c(-c2ccccc2)coc2c(CN3CCCCC3)c(O)ccc12 | 0.61
COC(=O)c1sc(SC)c2c1CC(C)(C)C/C2=N/O | -0.85
SMILES | Dicer inh
COc1nc2c(c(-c3ccc(Cl)cc3Cl)c1C#N)CCc1ccccc1-2 | 3.1*
O=C(CSc1nnc(-c2ccccc2)o1)c1ccccc1 | -1.1
Cc1ccc(S(=O)(=O)Nc2ccnn2C)cc1 | -1.1
Cc1cc(N=CN(C)C)c2ccccc2n1 | -1.7
C=CCn1c2ccccc2c2nnc(SCC(=O)Nc3nc(C)c(C(=O)OCC)s3)nc21 | 4.9*
COc1ccc([N+](=O)[O-])c(OC)c1C(=O)Nc1ccccc1C(=O)NCC1CC1 | 0
CSc1sc(C(=O)O)c2c1C(=O)CC(C)(C)C2 | 0.03
NC(=O)Cn1cc(C(=O)c2ccco2)c2ccccc21 | -0.25
